# ± gives the standard deviation of the averaged measurements. Over roughly 25,000 sequences, “ln(normalized median fluorescence intensity)” has its median near 8.6; the highest 2% begin near 10. Many of the other results were omitted from the sample, so the highest values are more common in it than they were.
# Test system: PfAP2-EXP AP2 domain (GST-tagged)
# Test: gcPBM binding intensity (ln(normalized median fluorescence intensity)); higher = stronger DNA binding
# Outline: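 Binding intensity is defined as the maximum Masliner-normalised natural-log median intensity across replicate spots for either probe orientation. It was measured on an Agilent 4 × 180k array of primer-extended double-stranded 36-bp intergenic genomic probes and negative controls, to which GST-tagged P. falciparum DNA-binding domains made in E. coli were applied for 1 h in 1× PBS with 1% milk, 0.2 mg/ml BSA, 0.5% salmon testes DNA and 0.03% Triton X-100. Detection was by Alexa488 anti-GST antibody and scanning at 488 nm.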
row,Sequence,gcPBM binding intensity (ln)
1,ATCTATGAAAAAGGTACATGCAATAAAGAAACATAT [TGCATGCA_site805],9.54 ± 0.45
2,AGTTTCCATATGAGGTGTACATATATAATTTATTAT [XGTACX_site2369],8.72 ± 0.4
3,ATAGCATATATTTTTTGTACATATGTTATATATATA [XGTACX_site2184],8.96 ± 0.071
4,GCCATTAATTTATACACACACATTATGATTTTTTAT [CACACA_site754],8.86 ± 0.28
5,TATTATTGTTGTTCATGTACACACTATAATAAAAGC [XGTACX_site8957],8.64 ± 0.4
6,ATGCTCAGGAAAACATGTACAAAATTATTTGTTATA [XGTACX_site4306],8.31 ± 0.34
7,ATTCATAAAAAGAGGTGTACATTAATATAATATATA [XGTACX_site8283],8.62 ± 0.35
8,TATATATATATATATAGTACACATATCACATAAATG [XGTACX_site6379],10.2 ± 0.23
9,ACATTTATTTTGAATGGTACACTATTATTATGAAAT [XGTACX_site4384],8.36 ± 0.38
10,AAAAAAATTTTAAAATGTACAAATTTTAATATATAT [XGTACX_site7628],8.55 ± 0.26
11,ATATTTTATACTTGCACACAAAATATATTAAAATGG [CACACA_site5139],8.47 ± 0.4
12,AAAAAATTATAAAAGTGTACATATATATATATATAT [XGTACX_site154],10 ± 0.38
13,TGTTCTAATTTTAATTGTACATATATACATATATAT [XGTACX_site7290],8.46 ± 0.35
14,GATGCTAAAATTTATACACACAAAAAAAAAAAATTC [CACACA_site3284],8.47 ± 0.46
15,TATATATATATATATACACACTTGTGCAGAATATTA [CACACA_site5257],10 ± 0.55
16,TATTTTTTTTTTTTTTTTTTTTTAAAACATATCAAT [CACACA_negctrl_site925],7.95 ± 0.64
17,TTCAAAATAAAAAATTCACACACATATATATATATA [CACACA_site8653],10 ± 0.45
18,TGTTTTATTATTTATAGTACATAAAAAAATATTGTA [XGTACX_site8963],8.25 ± 0.24
19,TGAATACTTATGTTCGCACACATGCAAATTAAAAAA [CACACA_site4048],8.62 ± 0.22
20,ATATATATATATAGTGCACACATATAAAATATATAT [CACACA_site8884],10.29 ± 0.021
21,TATATGCAAAATGTCACACATGTGATAAATACATAT [CACACA_site4302],8.72 ± 0.36
22,TACATTTTTATTTTTACACACATATATATATATATA [CACACA_site1021],10.1 ± 0.31

row,Sequence,gcPBM binding intensity (ln)
1,TATATAAACATATAAACATGCAATATATATATGTTA [TGCATGCA_site765],8.43 ± 0.2
2,TTATATACATAAAAATGTACTTTTTATAAAATATAT [XGTACX_site8281],8.21 ± 0.18
3,TATAATAATAATTATTGTACGATTAGGTTAATTCAT [XGTACX_site1984],8.37 ± 0.23
4,AAATAAAAATTACAAGCATGCATTTTCCTATTTGCA [TGCATGCA_site861],8.56 ± 0.46
5,GAATAATCTAGAAACACACAAACACGACAAAAGAAA [CACACA_site4135],8.93 ± 0.55
6,TTAATTAAGAAACACACACACATATATATATATATT [CACACA_site2290],8.67 ± 0.42
7,CCACTATATAAAATCACACATTTATATTATACATAT [CACACA_site4570],8.43 ± 0.4
8,TTTTCCTTATATTATGCATGCAGGGTTTGACATTAT [TGCATGCA_site826],10.3 ± 0.34
9,TATATATATATATGTGCACACATAATAAAAAAAAAA [CACACA_site3830],10.32 ± 0.064
10,CCTATAATAAATAATACACACATATTGTAAATATAT [CACACA_site7496],8.46 ± 0.53
11,AAAAAAAACAGACACACACACATACAAAATATATAT [CACACA_site1449],8.73 ± 0.47
12,TTTTTTTTATTTTGTTGTACGCTTATTTGTATATAT [XGTACX_site7325],8.95 ± 0.45
13,AAAAAAATAAATAAATGTACACATATATATATATAT [XGTACX_site4350],10.2 ± 0.47
14,TATGTACAAATATGTACACACACACCGATATATATA [CACACA_site4487],8.76 ± 0.18
15,TTTTTTTTTTTTTTTTGTACATATACATATATATAT [XGTACX_site1981],9.3 ± 0.11
16,GGCATACACAGACACACACACACACCCACATATATA [CACACA_site591],8.79 ± 0.4
17,AAAAAAAAAAAAATGTAATTTTTTAATTATTTATAT [GTGCAC_negctrl_site436],7.96 ± 0.43
18,TATTTTATAAATTAATGTACATAAATTATATCTACT [XGTACX_site3625],8.35 ± 0.16
19,TTTATAATAAAATTTTTACACACTTTAAAAAAAAAA [CACACA_site8070],8.07 ± 0.37
20,AAAATAAAAAGAAAAAATAAAAAGAAAAAATAAAAA [CACACA_negctrl_site120],8.33 ± 0.44
21,TGTATGAAATATATTACACACATATATAATATATAT [CACACA_site793],8.36 ± 0.3
22,AAAGGAAAAGTTGACTGTACATAAGTAAAAAATAAT [XGTACX_site788],9.15 ± 0.42

# Reference: the supplement of paper PMC11417369
